The panel holds about 79,000 compounds, 15% with a hit somewhere; the sample as a whole holds those more often. Values without a mark were called inactive. Active and inactive are the calls of the source. No stated cut-off is given here; in the data, active means growth inhibition above about 70%; inactive means the rest.
test: NCI Yeast Anticancer Drug Screen. Data for the mlh1 rad18 strain (AID 175); conditions: S. cerevisiae mlh1 rad18 strain growth inhibition; at 50.0 µM (retest, dose inferred, filed as 5.0); stronger effect = higher value
Outline: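 Genetically defined yeast (DNA repair-deficient) exposed to compounds; growth inhibition determined relative to vehicle.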

| Compound | growth inhibition |
| --- | --- |
| COC(=O)/C=C/c1cccc[n+]1[O-] | -11% |
| CN(C)CCCNc1c(C#N)[n+]([O-])c2cc(Cl)ccc2[n+]1[O-] | 93% (active) |
| Cc1c(N=Nc2ccc(Br)cc2)c(-c2ccccc2)nn1C(N)=S | 97% (active) |
| COc1cc2c(c(OC)c1OC)-c1ccc(O)c(=O)cc1C(N=Cc1ccccc1)CC2 (centres undefined) | 0% |
| CCC(C)SC1SCC2C(=O)N(C)C3(CC3C)C(=O)OCC(NC(=O)c3nc4ccccc4cc3O)C(=O)NC(C)C(=O)N(C)C1C(=O)N(C)C1(CC1C)C(=O)OCC(NC(=O)c1nc3ccccc3cc1O)C(=O)NC(C)C(=O)N2C (centres undefined) | 84% (active) |
| O=C(N/C(=C\c1ccc2c(c1)OCO2)c1nc2ccccc2s1)c1ccccc1 | 97% (active) |
| CCCC/C=C1/CCC(CN(C)C)C1=O (centres undefined) | 69% |
| O=C(O)c1cc2c(cc1CC(Cc1ccc3c(c1)CCCC3)C(=O)O)CCCC2 (centres undefined) | 96% (active) |
| CCNC(=O)COc1ccc(Cl)cc1Cl | 2% |
| Fc1ccc(OCCC(Cn2ccnc2)c2ccc(Cl)cc2Cl)cc1 (centres undefined) | 99% (active) |
| Cc1ccc(NC(=O)/C(CC(=O)c2sc(Nc3ccc(Cl)c(Cl)c3)nc2C)=N\Nc2ccc([N+](=O)[O-])cc2[N+](=O)[O-])c(C)c1 | 96% (active) |
| Oc1ccc(C/C=C/c2ccccc2)cc1O | 98% (active) |
| CC(=O)OC1=CC2=CCC3C(CCC4(C)C(C(C)=O)CCC34)C2(C)CC1 (centres undefined) | -11% |
| CCCCNc1ccc(-c2c(N)nc(N)nc2CC)cc1[N+](=O)[O-] | -16% |
